Calls of active or inactive are those of the source.

The nature of one assay: E. coli acrAB mutant growth effects, primary screen, E. coli filamentation inducers, strain DRC39, OD650, 24 h (AID 1178).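 Further: growth measured as culture turbidity by optical density at 650 nm; test concentration not given here.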 To be noted: higher = more signal, called active from +8 up or from −8 down.
For `CCCC[C@H]1OB(O)C[C@H]2C1=C(COC)Cn1c(=O)n(-c3ccccc3)c(=O)n12`, the z-score is 0.451 (inactive).
On to `CN(C)CCCCCCNC(=O)[C@@H]1C[C@@H]2C(=O)N[C@@H](Cc3ccccc3)C(=O)N2[C@@H]1c1ccc(O)cc1`, for which the z-score was -0.725 (inactive).
For `C=C(COC)/C(=C/C[C@H](OC(C)=O)c1ccc(CO)o1)c1cc(C(=O)OC)ccc1OC`, the z-score is -1.38 (inactive).
The same measure, in the same setting: to `COC(=O)[C@@]1(Cc2ccc(OC)cc2)[C@@H]2C(=CC(=O)[C@H]2CC(=O)C(=O)N2CCCC2)CN1C(=O)c1ccccc1` belongs -0.0187 (inactive); to `Cc1ccc(N2C(=O)c3ccccc3[C@@H](C(=O)NC3CC3)[C@@H]2c2ccc(CO)cc2)nc1`, 0.659 (inactive).
For `COCCOC(=O)N1C(=O)[C@@]2(c3cc(C#CCC(C(=O)OC)C(=O)OC)ccc31)[C@H](C(=O)Nc1nc3ccccc3s1)[C@H]1C(=O)O[C@H](c3ccccc3)[C@H](c3ccccc3)N1[C@@H]2c1ccccc1OCCO`, the z-score is 0.0871 (inactive).
Turning to `COCCOC(=O)N1C(=O)[C@@]2(c3cc(C#CCC(C(=O)OC)C(=O)OC)ccc31)[C@H](c1ccccc1OCCO)N1[C@H](c3ccccc3)[C@H](c3ccccc3)OC(=O)[C@H]1[C@@H]2C(=O)NC[C@H](O)c1ccccc1`, the z-score was 0.675 (inactive).
As for `CCCC[C@@H]1C[C@H]1[C@@H](NC(=O)c1ccccc1)c1ccc(C(=O)OC)cc1`, the z-score is -0.986 (inactive).
On the same count and under the same terms, to `O=C1[C@@]23C=C(Br)[C@H](C[C@@H]2CCOC3)[C@@]12CO2` belongs 0.297 (inactive).

Another assay can be described thus: E. coli acrAB mutant growth effects, primary screen, E. coli filamentation inducers, strain DRC39, OD650, 48 h (AID 1179).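 Further: screen aims at cell division blockers that make cells filament.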 To be noted: E. coli DRC39 delta-acrAB growth, higher = more signal, called active from +8 up or from −8 down.
As to `C=C(/C(=C/C[C@H](OC(C)=O)c1ccc(CO)o1)c1cc(C(=O)OC)ccc1OC)C(C)C`, the z-score is -0.94 (inactive).
Take `COC(=O)[C@@]1(Cc2ccccc2)N=C(c2ccc(OCCCO)cc2)O[C@H]1c1ccccc1`: the z-score was 0.608 (inactive).
With `CC(C)C[C@@H]1NC(=O)[C@@H]2C[C@H](C(=O)NCc3ccc(F)cc3)[C@H](c3cccc(OCCO)c3)N2C1=O`, the z-score was 1.48 (inactive).
For `O=C1c2ccccc2[C@](Cc2ccccc2I)(C(=O)NCCN2CCOCC2)[C@H](c2ccc(CO)cc2)N1C1CCCCC1`, the z-score is 0.205 (inactive).
For the molecule `O=C1c2ccccc2[C@](Cc2ccccc2I)(C(=O)NCCN2CCOCC2)[C@H](c2ccc(CO)cc2)N1Cc1ccccc1Cl`, the z-score is -0.108 (inactive).
As for `CC(C)C(=C=CC[C@@H](O)c1ccc(OCCO)cc1)C[C@@H](O)COCc1ccccc1`, the z-score is 1.29 (inactive).
With `COC(=O)[C@]1(CCC(=O)OC(C)(C)C)N=C(c2ccc(OCCCO)cc2)O[C@@H]1c1ccccc1CN=[N+]=[N-]`, the z-score is -0.721 (inactive).
For the molecule `NC(=O)NCC#Cc1ccc2c(c1)[C@]1(C(=O)N2)[C@H](c2ccccc2OCCO)N2[C@H](c3ccccc3)[C@H](c3ccccc3)OC(=O)[C@H]2[C@@H]1C(=O)Nc1nc2ccccc2s1`, the z-score was 0.24 (inactive).
Take `C=CCC(OC(C)=O)[C@@H]1[C@@H](N(Cc2ccc(-c3ccccc3)cc2)C(=O)Cc2ccc(OC)cc2)c2cc(OCCCO)ccc2N1C(=O)Cc1ccc2ccccc2c1` (some centres undefined): the z-score is -0.851 (inactive).
Turning to `C=C(CCCC)C(=O)CC[C@@H](OC(=O)c1ccccc1-c1ccccc1C(=O)O)c1ccc(OCCO)cc1`, the z-score is -0.297 (inactive).
As to `CCCC[C@@H]1C[C@H]1[C@@H](NC(=O)c1ccco1)c1ccccc1C(F)(F)F`, the z-score is -0.127 (inactive).
On to `CCOC(=O)C[C@H]1[C@H](OC(=O)c2cc3ccccc3oc2=O)[C@@H](NC(=O)c2ccccc2)c2cc(OCCCO)ccc2N1C(=O)c1ccc2ccccc2n1`, for which the z-score is -1.2 (inactive).
On to `CCN(CC)c1ccc(N2CC=CC34O[C@@H]5C=CCCOC(=O)C5[C@H]3C(=O)N(CCCCCCO)[C@@H]4C2=O)cc1` (some centres undefined), for which the z-score was 0.534 (inactive).
Take `COC(=O)[C@@]1(Cc2ccccc2)[C@H]2c3cc(C(=O)N(C)C)n(Cc4ccsc4Br)c3C[C@H]2CN1C(=O)c1ccccc1`: the z-score is 0.0523 (inactive).
For `COCCOC(=O)N1C(=O)[C@@]2(c3ccccc31)[C@H](c1ccccc1OCCO)N1[C@H](c3ccccc3)[C@H](c3ccccc3)OC(=O)[C@H]1[C@@H]2C(=O)N1CCN(c2ncccn2)CC1`, the z-score was 0.176 (inactive).
For the molecule `O[C@@H](Cc1ccccc1)[C@H]1C2C=CCCC=C2CN1Cc1cccc(Cl)c1` (some centres undefined), the z-score is 0.73 (inactive).
As for `COc1cc2c(cc1OC)CN(C(=O)[C@@H]1[C@H]3C(=O)O[C@H](c4ccccc4)[C@H](c4ccccc4)N3[C@H](c3ccccc3OCCO)[C@@]13C(=O)Nc1ccc(C#CCCO)cc13)CC2`, the z-score is 0.793 (inactive).
`Cc1ccc(S[C@]2(C(=O)O)CC(=O)N(C(C)C)[C@@H]2c2ccc(CO)cc2I)cc1`: the z-score is 1.42 (inactive).
As to `O=C1O[C@H](c2ccccc2)[C@H](c2ccccc2)N2[C@H]1[C@@H](C(=O)N1CCCCCCC1)[C@]1(C(=O)Nc3ccc(C#CCCO)cc31)[C@H]2c1ccccc1OCCO`, the z-score was -0.106 (inactive).
On the same count and under the same terms, to `C=CCNC(=O)[C@@H]1[C@H]2C(=O)O[C@H](c3ccccc3)[C@H](c3ccccc3)N2[C@H](c2ccc(O)cc2)[C@@]12C(=O)N(C(=O)OCCOC)c1ccc(C#CCNC(N)=O)cc12` belongs 1.39 (inactive).
Turning to `O=C(c1ccccc1)N1C(=O)[C@@]2(Cc3ccccc31)N=C(c1ccc(OCCCO)cc1)O[C@H]2c1ccccc1`, the z-score was -0.239 (inactive).
As for `C=C(/C(=C/C[C@H](OC(C)=O)c1ccccc1OCCO)c1cnc2ccccc2c1)C(C)C`, the z-score was -0.622 (inactive).
For `CC(C)C(CO)N1C(=O)[C@@H]2C3C(=O)OCCC/C=C\[C@H]3OC23C=CCN(CCN2CCOCC2)C(=O)[C@@H]13` (some centres undefined), the z-score was 0.566 (inactive).
As for `CCCC[C@H]1OB(O)C[C@H]2C1=C(COC)C[C@H]1C(=O)N(C)C(=O)[C@H]12`, the z-score was -0.595 (inactive).
Turning to `COC(=O)[C@@]1(Cc2ccc(F)cc2)[C@H]2c3cc(C(=O)N(C)C)n(Cc4ccc(Cl)c(C(F)(F)F)c4)c3C[C@H]2CN1C(=O)c1ccccc1`, the z-score is -0.531 (inactive).
`COc1ccc(CCNC(=O)[C@@]2(Sc3ccc(C)cc3)CC(=O)N(C3Cc4ccccc4C3)[C@@H]2c2ccc(CO)cc2I)cc1`: the z-score was -0.325 (inactive).
On the same count and under the same terms, to `CCCC[C@H]1OB(O)C[C@H]2C1=C(COC)Cn1c(=O)n(-c3ccccc3)c(=O)n12` belongs 0.452 (inactive); to `CN(C)CCCCCCNC(=O)[C@@H]1C[C@@H]2C(=O)N[C@@H](Cc3ccccc3)C(=O)N2[C@@H]1c1ccc(O)cc1`, -1.25 (inactive).
Turning to `C=C(COC)/C(=C/C[C@H](OC(C)=O)c1ccc(CO)o1)c1cc(C(=O)OC)ccc1OC`, the z-score is -0.816 (inactive).
Consider `COC(=O)[C@@]1(Cc2ccc(OC)cc2)[C@@H]2C(=CC(=O)[C@H]2CC(=O)C(=O)N2CCCC2)CN1C(=O)c1ccccc1`, for which the z-score was 0.798 (inactive).
As to `Cc1ccc(N2C(=O)c3ccccc3[C@@H](C(=O)NC3CC3)[C@@H]2c2ccc(CO)cc2)nc1`, the z-score is 0.188 (inactive).
`COCCOC(=O)N1C(=O)[C@@]2(c3cc(C#CCC(C(=O)OC)C(=O)OC)ccc31)[C@H](C(=O)Nc1nc3ccccc3s1)[C@H]1C(=O)O[C@H](c3ccccc3)[C@H](c3ccccc3)N1[C@@H]2c1ccccc1OCCO`: the z-score is 0.642 (inactive).
As to `COCCOC(=O)N1C(=O)[C@@]2(c3cc(C#CCC(C(=O)OC)C(=O)OC)ccc31)[C@H](c1ccccc1OCCO)N1[C@H](c3ccccc3)[C@H](c3ccccc3)OC(=O)[C@H]1[C@@H]2C(=O)NC[C@H](O)c1ccccc1`, the z-score is 0.382 (inactive).
For `CCCC[C@@H]1C[C@H]1[C@@H](NC(=O)c1ccccc1)c1ccc(C(=O)OC)cc1`, the z-score is -0.885 (inactive).
With `O=C1[C@@]23C=C(Br)[C@H](C[C@@H]2CCOC3)[C@@]12CO2`, the z-score is 0.319 (inactive).

The values above are taken from PubChem BioAssay.
